# Results from PubChem BioAssay (NCI).
# The panel holds about 83,000 compounds, 20% with a hit somewhere; the sample as a whole holds those more often.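 Plates (96-well) were seeded with cells, treated with compound at one concentration, and incubated for 48 hours before percent growth was determined.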 Values without a mark were called inactive. The source made the active and inactive calls. How the source made its calls: active means growth percent below 10; inactive means the rest.
# Tests used:
# Test in all cases: NCI-60 one-dose screen, 48 h (100 = growth as untreated, 0 = no growth, -100 = all killed)
# [1] = tested on: DU-145 prostate; conditions: 10 µM unless noted
# [2] = tested on: K-562 leukemia; conditions: 10 µM unless noted
# [3] = tested on: MALME-3M melanoma; conditions: 10 µM unless noted
# [4] = tested on: MDA-MB-231 breast; conditions: 10 µM unless noted
# [5] = tested on: RXF 393 renal; conditions: 10 µM unless noted
# [6] = tested on: SF-268 CNS; conditions: 10 µM unless noted
# [7] = tested on: SF-295 CNS; conditions: 10 µM unless noted
# [8] = tested on: SF-539 CNS; conditions: 10 µM unless noted
# [9] = tested on: UACC-257 melanoma; conditions: 10 µM
# [10] = tested on: M14 melanoma; conditions: 10 µM unless noted
# [11] = tested on: HCT-15 colon; conditions: 10 µM unless noted
# [12] = tested on: HT29 colon; conditions: 10 µM unless noted
# [13] = tested on: SNB-75 CNS; conditions: 10 µM unless noted
# [14] = tested on: SNB-19 CNS; conditions: 10 µM unless noted
# [15] = tested on: U251 CNS; conditions: 10 µM unless noted
# [16] = tested on: PC-3 prostate; conditions: 10 µM unless noted
# [17] = tested on: SK-MEL-5 melanoma; conditions: 10 µM unless noted
# [18] = tested on: UACC-62 melanoma; conditions: 10 µM unless noted
# [19] = tested on: LOX IMVI melanoma; conditions: 10 µM unless noted
# [20] = tested on: SK-MEL-28 melanoma; conditions: 10 µM unless noted
Structure (SMILES),growth [1],growth [2],growth [3],growth [4],growth [5],growth [6],growth [7],growth [8],growth [9],growth [10],growth [11],growth [12],growth [13],growth [14],growth [15],growth [16],growth [17],growth [18],growth [19],growth [20]
CCN1C(=O)N(CC)C2SC(N/N=C/C=C/c3ccccc3OC)=NC21 (centres undefined),12.9%,18.3%,50.4%,26.5%,20.5%,50.9%,5.32% (active),-10.6% (active),73.5%,0.965% (active),13.7%,6.38% (active),18.8%,25.5%,18.1%,26.7%,13.2%,37.1%,5.74% (active),60.2%
Cc1cc(C(=O)Nc2ccc(SC#N)cc2)c(C)o1,104%,93.3%,107%,92.4%,66.5%,66.6%,92.4%,98.8%,111%,101%,82.1%,106%,104%,90.7%,76%,73.9%,99.6%,93.1%,-41.2% (active),104%
O=C1c2c(c3c4cccnc4[nH]c3c3ccc4ccccc4c23)C(=O)N1CCN1CCOCC1,59.9%,37.2%,64.4%,86.8%,92.8%,58.7%,51.4%,55.6%,84.1%,47.4%,47.5%,53.3%,68%,55.6%,51.6%,62.1%,43.9%,57.7%,,92.9%
CCCCCCNC(=O)Oc1ccc(/C(=C(\C)c2ccc(OC)cc2)c2ccc(OCCN(C)C)cc2)cc1,96.8%,9.79% (active),1.42% (active),71.8%,52.1%,78.3%,80.8%,45.3%,9.83% (active),6.24% (active),30.8%,15.8%,77.2%,74.9%,58.8%,66.2%,69.9%,89.4%,-48.5% (active),76.2%
CN1CCN(Cc2ccc(NC(=O)c3cncc(C#Cc4cnc5ccc(O[C@H]6CCOC6)nn45)c3)cc2C(F)(F)F)CC1,-78.9% (active),0.583% (active),-87.5% (active),-59.7% (active),-76.9% (active),-63.8% (active),-81.8% (active),-92% (active),-52% (active),-87.2% (active),-49.3% (active),-67.8% (active),-95.9% (active),-69.2% (active),-85.4% (active),-9.05% (active),-95.2% (active),-45.3% (active),-88.1% (active),-80.3% (active)
CCN1C(=O)N(CC)C2SC(N/N=C/c3ccccc3)=NC21 (centres undefined),22.5%,14.7%,58.2%,26%,41.5%,47.6%,12.8%,-11.2% (active),62.9%,12.3%,16.9%,-0.975% (active),37.4%,27.3%,17.1%,28%,12.1%,,17.3%,58.1%
C#C[C@]1(O)CC[C@H]2[C@@H]3CC=C4c5sc(Nc6cc(Cl)ccn6)nc5CC[C@]4(C)[C@H]3CC[C@@]21C,42.5%,7.33% (active),-21.9% (active),32.6%,-52.8% (active),10.7%,-68.7% (active),-53.2% (active),-35.3% (active),-51.8% (active),3.75% (active),21.4%,-33.2% (active),-1.08% (active),15.1%,7.93% (active),-58.9% (active),-17% (active),,-47.3% (active)
O=C(COc1cccc2cccnc12)Nc1ccc(C(=O)/C=C/c2ccc(Cl)cc2)cc1,88.7%,47.4%,108%,93.4%,92.5%,93.7%,91.6%,93.5%,99.8%,99.5%,70%,86.5%,96%,87.2%,92.2%,89.2%,83.7%,,47.5%,101%
COc1ccc(NC2=C(Cl)C(=O)C(C)=C(C)C2=O)cc1,106%,5.78% (active),99.8%,-15.1% (active),100%,96%,100%,103%,85.5%,95.5%,94.8%,106%,71.7%,95.2%,88.6%,74.7%,97.7%,,65.8%,103%
CCOC(=O)C1=C(C)Nc2nc3ccccc3n2C1c1cccc(Br)c1 (centres undefined),93.3%,29.9%,51.9%,79%,99.7%,94.7%,60.7%,85.8%,87.1%,63.4%,48.5%,49.3%,53.9%,77.2%,88.8%,,80.4%,60.3%,82.3%,84.9%
O=C1c2c(c3c4cccnc4[nH]c3c3ccc4ccccc4c23)C(=O)N1CCN1CCCCC1,41.7%,40.5%,77%,96%,70.5%,43.2%,28.5%,54.2%,94%,45.8%,45.5%,44.8%,53.8%,41.1%,55.1%,59.5%,48.1%,49.6%,,97%
COc1ccc(-c2nnc(/N=C3/C(=O)Nc4ccc(Br)cc43)o2)cc1,101%,93.1%,98.4%,108%,112%,99.3%,99.2%,97.9%,106%,101%,91.3%,113%,90%,97.8%,107%,104%,98.8%,95.7%,,102%
COc1cc(-c2noc(C[C@@H](NC(=O)OCc3ccccc3)C(C)C)n2)cc(OC)c1OC,108%,94.4%,94.4%,92.1%,102%,97.5%,105%,102%,98.5%,100%,97.4%,104%,76.3%,89.6%,98.4%,97%,99.3%,,101%,100%
N#Cc1c(-c2ccccc2)cc(-c2c[nH]c3ccccc23)nc1-c1c[nH]c2ccccc12,108%,101%,99.8%,92.6%,95%,96.1%,96.4%,98.6%,107%,101%,99.3%,103%,81.2%,97.6%,94.3%,92.4%,99.2%,,100%,110%
Clc1ccc(-c2nc3ccc(/C(=N\N=C\c4ccccc4)c4ccccc4)cc3[nH]2)cc1,92.5%,53.6%,97.6%,95.8%,90.1%,92.5%,80.7%,92.7%,101%,77.4%,72%,71.7%,113%,93.8%,88.4%,62.2%,86.7%,,84.6%,90.6%
